# Measurements from PubChem BioAssay (Tox21).
# Inconclusive results are not listed. Where a call stands in place of a potency, no number is given. Unmarked numbers belong to inactive results. Activity calls are given as the source filed them. Unless noted, calls follow the shape of the full dose curve.
# Legend:
# [1] = qHTS assay to identify small molecule agonists of the NFkB signaling pathway (AID 1159509; active = well fitted curve in the direction sought with a large enough effect in the signal ratio in the repeat runs, not every such curve was filed as active; the % refers to the signal ratio; also: series mostly up to about 61 µM)
# Method in brief: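 Pathway activation was measured in ME-180 cells stably expressing beta-lactamase under NF-kB response element control. Substrate cleavage was read as the 460/530 nm emission shift after 5 hr compound incubation.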
# [2] = qHTS assay to identify small molecule agonists of the endoplasmic reticulum stress response signaling pathway (AID 1159516; active = well fitted activation curve with a large enough effect in the signal ratio in the repeat runs, not every such curve was filed as active; the % refers to the signal ratio)
# Method in brief: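 HeLa ESRE-bla reporter line; cpd 5 h, 37 C/5% CO2; LiveBLAzer B/G FRET substrate 2 h RT; ex 405, em 460/530 nm.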
# [3] = qHTS assay to identify small molecule agonists of the endoplasmic reticulum stress response signaling pathway - cell viability counter screen (AID 1159517);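 also: HeLa cells carrying an ER stress response element beta-lactamase reporter; series mostly up to about 61 µM; nearly all actives have a fitted effect of over 50% in size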
# Method in brief: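 In parallel with the ESRE reporter read, cytotoxicity was scored by CellTiter-Glo luminescence (30 min, room temperature) on HeLa ESRE-bla cells dosed for 5 hr.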
# [4] = qHTS assay to identify small molecule antagonists of the retinoid-related orphan receptor gamma (ROR-gamma) signaling pathway - cell viability counter screen (AID 1159520; active = well fitted curve in the direction sought with a large enough effect in the repeat runs; an effect the other way counts as inactive or inconclusive; also: nearly all actives have a fitted effect of over 50% in size)
# Method in brief: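 Tet-on ROR gamma CHO cells were given compounds for 2 hr, then doxycycline hyclate at 1 uM final, and incubated 16 hr at 37 C. Viability was measured as ATP content by CellTiter-Glo luminescence.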
# [5] = target: Nuclear receptor ROR-gamma (Homo sapiens) (UniProt P51449); test: qHTS assay to identify small molecule antagonists of the retinoid-related orphan receptor gamma (ROR-gamma) signaling pathway (AID 1159521; active = well fitted curve in the direction sought with a large enough effect in the repeat runs; an effect the other way counts as inactive or inconclusive;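 also: CHO cells with doxycycline inducible ROR-gamma driving an RORE luciferase reporter; top concentration of the series differs between compounds; nearly all actives have a fitted effect of over 50% in size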)
# Method in brief: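 Readout: ONE-Glo luciferase luminescence, 30 min at room temperature. System: Tet-on RORγ CHO, RORE-LUC. Sequence: compound 2 h, doxycycline 1 uM final, 16 h at 37 C.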
# [6] = qHTS assay to identify small molecule agonists of the AP-1 signaling pathway - cell viability counter screen (AID 1159525); also: nearly all actives have a fitted effect of over 55% in size
# Method in brief: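 Same-well cytotoxicity counter screen of the Tox21 10K library in ME-180 cells. The readout is ATP-dependent luminescence after 5 h compound treatment. Data are normalised to DMSO and tetra n-octyl ammonium bromide controls.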
# [7] = qHTS assay to identify small molecule agonists of the AP-1 signaling pathway (AID 1159526)
# [8] = target: Retinoic acid receptor RXR-alpha (Homo sapiens) (UniProt P19793); test: qHTS assay to identify small molecule agonists of the RXR signaling pathway (AID 1159527); also: nearly all actives have a fitted effect of over 35% in size; also: potency is read from the fitted curve at half-maximal effect
# Chain of Retinoic acid receptor RXR-alpha (Homo sapiens) (P19793 whole entry, looked up): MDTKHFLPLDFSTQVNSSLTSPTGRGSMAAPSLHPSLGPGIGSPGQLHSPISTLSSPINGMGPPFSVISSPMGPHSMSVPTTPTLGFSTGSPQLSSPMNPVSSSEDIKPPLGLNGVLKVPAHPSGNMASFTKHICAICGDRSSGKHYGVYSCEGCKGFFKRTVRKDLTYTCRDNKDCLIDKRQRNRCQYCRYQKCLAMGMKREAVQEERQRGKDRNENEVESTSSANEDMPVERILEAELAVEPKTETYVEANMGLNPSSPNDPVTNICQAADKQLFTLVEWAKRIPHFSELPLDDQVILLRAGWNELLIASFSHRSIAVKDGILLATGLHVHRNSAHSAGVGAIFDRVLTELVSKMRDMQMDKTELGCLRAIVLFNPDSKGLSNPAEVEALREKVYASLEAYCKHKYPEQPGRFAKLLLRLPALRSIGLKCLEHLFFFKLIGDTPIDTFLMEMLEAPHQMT
# Method in brief: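 Reporter activation is measured as beta-lactamase activity via FRET substrate cleavage (emission 460/530 nm) in HEK 293T cells expressing an RXR-alpha-driven bla construct, following 16 hr compound exposure at 37 C.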
# [9] = qHTS assay to identify small molecule antagonists of the vitamin D receptor (VDR) signaling pathway - cell viability counter screen (AID 743225; active = well fitted curve in the direction sought with a large enough effect in the repeat runs; an effect the other way counts as inactive or inconclusive; also: nearly all actives have a fitted effect of over 50% in size)
# Method in brief: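 Cytotoxicity toward the VDR-bla HEK 293T line was scored by ATP-based CellTiter-Glo luminescence, read in the wells already used for the beta-lactamase readout after 16 h compound treatment under 3 nM 1-alpha,25-dihydroxyvitamin D3 stimulation.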
# [10] = qHTS assay to identify small molecule agonists of the NFkB signaling pathway - cell viability counter screen (AID 1159515); also: series mostly up to about 61 µM; nearly all actives have a fitted effect of over 55% in size
# Method in brief: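 ME-180 NFkB-bla cells, 2,000/well; overnight attach; compound 5 hr, 37 C/5% CO2; LiveBLAzer substrate 1.5 hr RT; then CellTiter-Glo in same wells, 30 min RT, luminescence read.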
SMILES,outcome [1],outcome [2],outcome [3],outcome [4],outcome [5],outcome [6],outcome [7],Potency [8],outcome [9],"activity change, negative = inhibition [5]","viability change, negative = cytotoxic [6]",activation [7],activation [8],outcome [10],"activity, negative = cytotoxicity [4]"
CC(O)COC(C)(C)C (stereo not given),inactive,inactive,inactive,inactive,inactive,inactive,inactive,inactive,–,–,–,–,–,–,–
OC[C@@H](O)C(O)[C@@H](O)CO (stereo not given in full),inactive,inactive,inactive,–,inactive,inactive,inactive,1.57 µM (active),–,–,–,–,–,–,–
CCCCCCCCCCCCCCCCCCOCCO,inactive,inactive,inactive,–,–,–,–,–,inactive,-12.9% [at 19 µM],-27.1% [at 15.8 µM],0.248% [at 15.8 µM],5.49% [at 15.8 µM],–,–
CCCCCCCCCCCCCBr,inactive,–,inactive,–,inactive,inactive,inactive,inactive,–,–,–,–,–,–,–
C#CCN[C@@H]1CCc2ccccc21,inactive,inactive,inactive,–,inactive,inactive,inactive,inactive,inactive,–,–,–,–,–,–
Cc1c(C(=O)c2c[nH]n(C)c2=O)ccc(S(C)(=O)=O)c1C1=NOCC1,inactive,inactive,inactive,inactive,inactive,inactive,inactive,inactive,–,–,–,–,–,–,–
COc1ccc2c(c1)c1c3n2CCN(C)C3=NCC1,inactive,–,inactive,–,inactive,inactive,inactive,inactive,inactive,–,–,–,–,–,–
O=C(Cl)c1ccccc1[N+](=O)[O-],inactive,–,inactive,inactive,inactive,inactive,inactive,inactive,inactive,–,–,–,–,–,–
COc1nc(N)nc2nc[nH]c12,inactive,–,inactive,inactive,inactive,inactive,inactive,inactive,–,–,–,–,–,–,–
c1ccc(-c2nn[nH]n2)cc1,inactive,inactive,inactive,–,inactive,inactive,inactive,inactive,–,–,–,–,–,–,–
CCC(C(=O)OCCN1CCOC(c2ccccc2)C1C)c1ccccc1 (stereo not given),inactive,inactive,inactive,inactive,inactive,inactive,inactive,inactive,–,–,–,–,–,–,–
CC(=O)OC1CCCCC1C(C)(C)C (stereo not given),inactive,inactive,inactive,–,inactive,inactive,inactive,inactive,inactive,–,–,–,–,–,–
O=C(O)CSCC(=O)NC1CCSC1=O (stereo not given),inactive,inactive,inactive,inactive,inactive,inactive,inactive,inactive,inactive,–,–,–,–,–,–
O=C(CCCl)NCCc1ccccc1,inactive,–,inactive,inactive,inactive,inactive,inactive,inactive,inactive,–,–,–,–,–,–
O=C=NCC1CCCC(CN=C=O)C1 (stereo not given),inactive,inactive,inactive,inactive,inactive,inactive,inactive,inactive,inactive,–,–,–,–,–,–
CC(C)CCOC(=O)c1ccccc1,inactive,inactive,inactive,inactive,inactive,inactive,inactive,inactive,inactive,–,–,–,–,–,–
O=[N+]([O-])c1c(Cl)cc(Cl)cc1Cl,inactive,inactive,inactive,–,inactive,inactive,inactive,inactive,inactive,–,–,–,–,–,–
C=C(C)c1cccc(C(C)(C)N=C=O)c1,inactive,inactive,inactive,inactive,inactive,inactive,inactive,inactive,–,–,–,–,–,–,–
CC(C)c1ccc(C=O)cc1,inactive,inactive,inactive,inactive,inactive,inactive,inactive,43.6 µM (active),inactive,–,–,–,–,–,–
C=C(C)[C@@H]1CC=C(C)CC1,–,inactive,inactive,inactive,–,inactive,inactive,inactive,–,–,–,–,–,inactive,–
[O]=[Mo](=[O])=[O],inactive,inactive,inactive,–,–,–,–,–,inactive,4.36% [at 19 µM],-2.83% [at 15.8 µM],-20.6% [at 15.8 µM],0.58% [at 15.8 µM],–,11.6% [at 19 µM]
CC1(C)Cc2cccc(N)c2O1,inactive,inactive,inactive,inactive,inactive,inactive,inactive,inactive,inactive,–,–,–,–,–,–
Cc1ccccc1C(N)=O,inactive,inactive,inactive,inactive,inactive,inactive,inactive,inactive,inactive,–,–,–,–,–,–
Cc1cc(C)c(C(=O)O)c(C)c1,inactive,inactive,inactive,–,inactive,inactive,inactive,inactive,–,–,–,–,–,–,–
CC(=O)C1C(=O)C=C(C)OC1=O (stereo not given),–,inactive,inactive,inactive,inactive,inactive,inactive,inactive,inactive,–,–,–,–,–,–
CCCCCc1cccc(=O)o1,inactive,inactive,inactive,inactive,inactive,inactive,inactive,inactive,–,–,–,–,–,–,–
CC/C=C\CCOC(=O)c1ccccc1O,inactive,inactive,inactive,inactive,inactive,inactive,inactive,inactive,–,–,–,–,–,–,–
